PubChem BioAssay AID1347423 (Functional Genomics Laboratory (NCATS/FGL), 2020)
In all, about 52,000 sequences went through this assay and about 210 (0.4%) were called active.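 How the source made its calls: active means gene whose silencing raises cell survival under the drug, median off-target-corrected z-score across its silencing RNAs 2 or more; inactive means the rest.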 Only a selection was taken, and actives are over-represented in it overall.

Test: Resistance to Poly (ADP-Ribose) Polymerase inhibitor: Gene Identification via Genome-wide siRNA Screen
Conditions: mouse BRCA2 R2336H ES cells, olaparib, CellTiter-Glo viability; hits give high values
Text: The role of Poly (ADP-Ribose) Polymerase (PARP) proteins in DNA repair has been elegantly utilized for the synthetic lethality-based treatment of BRCA-deficient tumors by PARP inhibitors. PARP inhibitors are now being used for treatment of BRCA-deficient breast and ovarian cancers. […] While several mechanisms of drug resistance have been identified, majority of these tumors develop drug resistance due to unknown causes. To identified novel regulators of chemo-resistance in BRCA2-mutated cells, we performed a genome wide siRNA library screen. We have found ES cells expressing a hypomorphic allele of BRCA2 to be hypersensitive to PAPP inhibitors (such as olaparib). We used ES cells expressing a mutant allele of BRCA2 that has a single amino acid substitution at position 2336 (arginine to histidine, R2336H). The screen was conducted using an Ambion (Thermo) Silencer Mouse Genome siRNA collection. The library targets 17,575 mouse genes with 3 siRNAs per gene. TET2 (E130014J05Rik) was identified as a top candidate.
Transfections were performed in 384 well plates (Corning 3707). Plates were coated with 0.1% gelatin in H2O overnight at ambient temperature. Gelatin solution was aspirated (BioTek EL406) and siRNAs were printed using a Bravo VPrep liquid handler integrated within a BioCel automation platform (Agilent). Cell viability was measured using CellTiter Glo (Promega). For transfections, […] of serum free media containing Lipofectamine RNAiMax […] was added to wells containing siRNA (0.8pmol). Lipid and siRNA were allowed to complex for 45 min at ambient temperature before addition of 1000 cells in DMEM, 30% FBS to yield final transfection mixtures containing 20 nM siRNA in DMEM, 15% FBS. PARPi (olaparib, AZD2281) was added 48 h post-transfection (500 nM) and viability (CellTiter Glo, Promega) was assayed 72 h later on a PerkinElmer Envision 2104 Multilabel plate reader. Ambion Silencer Select Negative Control #2 was incorporated on all screening plates (16 wells) and the median negative control value on each plate was used for normalization. An siRNA targeting Trp53 was used as a positive control. This control yielded a median protective effect of ~1.9 fold versus negative control throughout the screen. The median absolute deviation (MAD) based z-score was calculated for each siRNA. Genes were then ranked by taking the median value for all siRNAs tested against a given gene. Scores were also adjusted for seed-based off-target effects to help deprioritize likely false positives.

Sequence	z-score
GCUCAGACCAUAGUUUCUATT against A930002I21Rik	1.53 (inactive)
GGGAAAUGGCUCAUACUGGTT against 2210010C04Rik	-0.608 (inactive)
GCAUAUGGUCCACUAAAAATT against Kcnj4	0.316 (inactive)
GCAAGAUUCAGAGUGCAGCTT against 4932441K18	-0.922 (inactive)
GCAGAGGAUAUAAAACAAGTT against Pde2a	0.234 (active)
GCUUUUACAAGACCUGUUCTT against Pde2a	1.02 (active)
CGAUGAGAUGCGUAUUGAGTT against Card11	-0.977 (inactive)
CCUUUUUCUGGAUUGGAAUTT against Klrd1	1.78 (active)
CCUGAUAUAUGACUUUGGCTT against Ntf5	-0.0586 (inactive)
GGUAGCUAUCAAGGUCAUCTT against Hunk	-0.704 (inactive)
GGUAAUUUGUUUGUGGUGATT against Mtnr1b	-0.531 (inactive)
GGAAUUUUAUCAUUGGGACTT against 5031404N07	-0.078 (inactive)
GGCAUAACUGAUCAUACGCTT against Foxp3	1.06 (inactive)
GCUUUUGAUAUUCCACGUUTT against Pole2	-0.0546 (inactive)
GGGAUUUAACAACAUGUAATT against Slc20a1	2.29 (active)
GGAUGCUGUAACACUUUAUTT against Bcl6	-1.71 (inactive)
GGAUGCUACGUUCUGCUAGTT against Bcat2	-0.76 (inactive)
GCAGUCUGGUUCUCUCAAATT against Cryl1	2.21 (inactive)
GACAAGACAAGUUUUGGUATT against Elmo1	-0.497 (inactive)
GCUGAAAUACCACUCUCCGTT against Chl1	-1.28 (active)
GGUGUGACACCUAAGAUGATT against AW212607	1.39 (inactive)
GGCUGUACAGUCAUGCAAGTT against Adamts5	2.62 (active)
GCAGGUUAAGUAGCUGACATT against Dnclic2	-1.28 (inactive)
CCUUAUUUUACGGAACUGCTT against Olfr1018	0.819 (inactive)
GGGAUCAUUAAACUUUUCCTT against Taf11	0.894 (inactive)
GCUGAUUUCCAAAGAUAAUTT against Glycam1	0.301 (inactive)
GGCCAUCGAACUCAAUCUCTT against 2810002D13Rik	0.717 (inactive)
CCAAGUUUUUAUGCAGAUATT against Pip5k1a	-1.31 (inactive)
GGUUAUCACUCCUCAACAATT against Foxp1	-0.826 (inactive)
